This passage reports outcome results from PubChem BioAssay AID2284352 (EPA ToxCast).

The structures appear in SMILES notation. Results filed as inconclusive are left out. Activity calls are given as the source filed them. The calls were made as follows: active = hit-call score of the fitted dose curve at least 0.9, where 1 is the maximum; inconclusive = response in the unintended direction; inactive = score below 0.9.

In this assay the test system is rainbow trout Peroxisome Proliferator-activated Receptor gamma (PPARg), gene 110528708. In words: ATG_rtPPARg_EcoTox2: Attagene TRANS-FACTORIAL EcoTox-2 HepG2 Assay for rainbow trout Peroxisome Proliferator-activated Receptor gamma (PPARg). The protocol:
ATG_EcoTox2 is a cell-based, multiplexed assay created by modifying the existing Attagene TRANS-FACTORIAL system to include a panel of nuclear receptors from some or all the following species: human (Homo sapiens), african clawed frog (Xenopus laevis), rainbow trout (Oncorhynchus mykiss), japanese medaka (Oryzias latipes), and zebrafish (Danio rerio). The ECOTOX2-FACTORIAL format uses HepG2, a human liver cell line, with measurements taken at 24 hours after chemical dosing in a 24-well plate. ATG_rtPPARg_EcoTox2 is one of 29 assay components calculated in the ATG_EcoTox2 assay. It is designed to make measurements of mRNA induction, a form of inducible reporter, as detected with fluorescence intensity signals by Reverse transcription polymerase chain reaction (RT-PCR) and Capillary electrophoresis technology.The assay endpoint ATG_rtPPARg_EcoTox2 was analyzed in the positive analysis fitting direction relative to DMSO as the negative control and baseline of activity. Using a type of inducible reporter, measures of mRNA for gain-of-signal activity can be used to understand the reporter gene at the transcription factor-level as they relate to the gene PPARg. Furthermore, this assay endpoint can be referred to as a primary readout, because this assay has produced multiple assay endpoints where this one serves a reporter gene function. To generalize the intended target to other relatable targets, this assay endpoint is annotated to the nuclear receptor intended target family, where the subfamily is non-steroidal.
Human liver HepG2 cells are transiently transfected with multiple reporter transcription units (MRTUs) in 6-well plates using FuGene 6 reagent (Roche; 3 ml FuGene/1 mg DNA). The MRTU constructs are regulated by a cis-regulating element (promoter). Each RTU expresses a GAL4-UAS that regulates the transcription of a nearby target reporter gene sequence. A major difference between the CIS and TRANS system is that in CIS activities of endogenous TFs are measured, whereas the TRANS assay evaluates changes in activities of exogenous, chimeric NR-Gal4 proteins. […] At the end of 24 hour incubation, total RNA was isolated using TriZol reagent (Invitrogen). The isolated RNA is then reverse-transcribed using oligo(dT) primer and Mo-MLV reverse transcriptase (Invitrogen) with DNAse I (Ambion) treatment for 30 min. The one-tenth of the produced cDNA was amplified by PCR using Taq DNA polymerase (Invitrogen) and two reporter sequence-specific primers. […] The fragments were purified using Qiaquick PCR columns (Qiagen), analyzed on an ABI 3130xL genetic analyzer (Applied Biosystems) with peak positions identified by using a set of X-rhodamine (ROX)-labeled MapMarker1000 molecular weight standards (BioVentures). […]
For `Cc1ccc(C)c(OCCCC(C)(C)C(=O)O)c1`, the molecule was called inactive. As to `C[C@]12C=CC(=O)C=C1CC[C@@H]1[C@@H]2C(=O)C[C@@]2(C)[C@H]1CC[C@]2(O)C(=O)CO`, the molecule was classed as inactive. The same measure for `CC(C)(Oc1ccc(Cl)cc1)C(=O)O`: “inactive”; for `CC(C)OC(=O)C(C)(C)Oc1ccc(C(=O)c2ccc(Cl)cc2)cc1`: “inactive”.
